Reference: PubChem BioAssay AID1224864 (Chung Lab, Department of Pediatrics, Emory University, 2016)
The whole screen tested about 2,000 compounds, of which about 20 (1%) were called active. The rule behind the calls is not given here. The sample as a whole holds a higher share of actives than the screen did.

target: Cystic fibrosis transmembrane conductance regulator (Homo sapiens) (UniProt P13569); experiment: F508del-CFTR plasma membrane relocalization enhancers – imaging, HeLa, high-content microscopy, immunofluorescence, primary screen (AID 1224864); conditions: PM immunofluorescence imaging, 24 h, at 10 µM, stronger effect = higher value, relative to vehicle wells set at 100; total CFTR intensity: measured here: total cellular F508del-CFTR signal;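 note: HeLa cells stably expressing F508del-CFTR stained with 3G11 antibody against NBD1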;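 for plasma membrane CFTR intensity: mean immunofluorescence in a thin cell-margin band taken as plasma membrane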
Sequence (P13569 whole entry, looked up, stated change not applied): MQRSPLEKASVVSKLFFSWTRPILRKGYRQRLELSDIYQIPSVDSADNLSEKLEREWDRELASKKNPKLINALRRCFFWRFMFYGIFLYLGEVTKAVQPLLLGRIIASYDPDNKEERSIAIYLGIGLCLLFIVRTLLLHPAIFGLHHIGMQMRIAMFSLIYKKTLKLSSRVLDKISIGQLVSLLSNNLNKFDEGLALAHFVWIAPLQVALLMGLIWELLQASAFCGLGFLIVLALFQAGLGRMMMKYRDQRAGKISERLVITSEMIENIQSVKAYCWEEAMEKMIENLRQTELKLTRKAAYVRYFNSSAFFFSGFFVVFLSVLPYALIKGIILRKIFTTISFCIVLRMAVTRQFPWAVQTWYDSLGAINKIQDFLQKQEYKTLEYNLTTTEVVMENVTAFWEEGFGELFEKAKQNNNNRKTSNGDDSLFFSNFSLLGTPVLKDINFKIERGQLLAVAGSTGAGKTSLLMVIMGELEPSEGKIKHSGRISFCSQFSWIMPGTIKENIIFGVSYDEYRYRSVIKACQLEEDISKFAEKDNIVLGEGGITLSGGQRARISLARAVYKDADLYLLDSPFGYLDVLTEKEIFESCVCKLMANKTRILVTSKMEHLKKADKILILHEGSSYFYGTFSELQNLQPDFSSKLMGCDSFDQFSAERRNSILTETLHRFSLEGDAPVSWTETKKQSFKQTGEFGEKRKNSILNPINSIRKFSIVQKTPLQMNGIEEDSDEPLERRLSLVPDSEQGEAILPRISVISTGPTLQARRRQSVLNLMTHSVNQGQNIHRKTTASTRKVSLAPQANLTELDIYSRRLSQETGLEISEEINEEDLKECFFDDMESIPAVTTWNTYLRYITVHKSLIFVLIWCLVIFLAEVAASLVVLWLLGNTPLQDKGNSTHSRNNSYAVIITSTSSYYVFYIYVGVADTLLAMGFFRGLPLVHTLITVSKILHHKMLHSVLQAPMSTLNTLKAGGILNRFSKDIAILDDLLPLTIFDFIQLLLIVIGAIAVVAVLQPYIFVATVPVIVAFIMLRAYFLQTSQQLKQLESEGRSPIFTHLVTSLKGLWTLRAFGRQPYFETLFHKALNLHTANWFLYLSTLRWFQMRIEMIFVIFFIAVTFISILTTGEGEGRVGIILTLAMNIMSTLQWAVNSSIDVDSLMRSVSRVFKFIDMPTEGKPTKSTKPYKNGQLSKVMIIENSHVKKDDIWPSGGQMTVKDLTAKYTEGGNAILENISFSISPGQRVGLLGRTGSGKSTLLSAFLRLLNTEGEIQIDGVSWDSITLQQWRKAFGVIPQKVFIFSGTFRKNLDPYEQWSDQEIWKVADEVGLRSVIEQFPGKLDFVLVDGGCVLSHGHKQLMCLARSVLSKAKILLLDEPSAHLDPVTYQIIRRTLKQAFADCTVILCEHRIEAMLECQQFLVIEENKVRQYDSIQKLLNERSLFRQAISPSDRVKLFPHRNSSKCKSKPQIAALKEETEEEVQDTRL

Row | Compound | plasma membrane CFTR intensity | total CFTR intensity [%]
1 | COc1ccc2c(c1OC)C(C1c3c(cc4c(c3OC)OCO4)CCN1C)OC2=O (stereo unspecified) | 116% (inactive) | 112
2 | O=C1CCCCCN1Cc1ccccc1 | 86% (inactive) | 90
3 | Cn1c(=O)c2nc3ccccc3nc2n(C)c1=O | 96% (inactive) | 90
4 | COc1ccc(C(=O)CC2OC(=O)c3c2ccc(OC)c3OC)cc1 (stereo unspecified) | 118% (inactive) | 115
5 | COC(=O)c1ccc(NC(=O)c2ccccc2SC)cc1 | 81% (inactive) | 79
6 | CC[N+]1(C)CC2CCC(C)(C1)C2(C)C (stereo unspecified) | 72% (inactive) | 75
7 | Cc1cc(O)c2/c(=N/N)c(-c3csc(C)n3)coc2c1 | 69% (inactive) | 71
8 | COc1ccc(CC(=O)c2c(O)cc(O)cc2O)cc1OC | 83% (inactive) | 82
9 | C=CCNc1nc2c(c(=O)n(C)c(=O)n2C)n1CC(=C)C | 82% (inactive) | 80
10 | O=c1[nH]c(Cc2ccccc2)nc2c1oc1ccccc12 | 78% (inactive) | 79
11 | O=C(Oc1ccccc1)Oc1ccc2c(c1)oc(=O)c1ccccc12 | 120% (active) | 140
12 | COc1ccc(C2C(C(=O)c3ccco3)=C(O)C(=O)N2CC2CCCO2)cc1 (stereo unspecified) | 79% (inactive) | 83
13 | Cc1coc2c1c(C)cc1oc(=O)c(Cc3ccccc3)c(C)c12 | 91% (inactive) | 91
14 | CCOC(=O)C(=O)Nc1ccc(Oc2ccccc2)cc1 | 85% (inactive) | 84
15 | Cc1cc(OCC(=O)C(C)(C)C)c2c(C)c(C)c(=O)oc2c1 | 86% (inactive) | 86
16 | CCNC(=O)C(Cc1ccccc1)NC(=O)OCc1ccccc1 (stereo unspecified) | 81% (inactive) | 80
17 | O=C(O)c1ccc(N2C(=O)/C(=C\c3ccccc3)N=C2c2ccccc2)cc1 | 78% (inactive) | 78
18 | O=C1CN(O)C=C2N=c3ccccc3=C2N1c1ccc([N+](=O)[O-])cc1 | 72% (inactive) | 74
19 | Cc1ccc([N+](=O)[O-])cc1NC1OC(CO)C(O)C1O (stereo unspecified) | 85% (inactive) | 85
20 | CC(=O)N1c2ccccc2C(C)=CC1(C)C | 80% (inactive) | 87
21 | CN(C)CCOCCOc1ccc(Cl)cc1Br | 81% (inactive) | 81
22 | CC(C)Cc1nc(NCCN2CCOCC2)c(C#N)c2c1COC(C)(C)C2 | 96% (inactive) | 92

Row | Compound | plasma membrane CFTR intensity | total CFTR intensity [%]
23 | COc1cc(C(=O)OCCCN(C)C)cc(OC)c1OC | 89% (inactive) | 84
24 | CSCCC(NC(C)=O)C(=O)Oc1ccc2c3c(c(=O)oc2c1)CCCC3 (stereo unspecified) | 80% (inactive) | 80
25 | C/C(CCc1oc2ccc(Cl)cc2c1-c1ccc(C)o1)=N\O | 91% (inactive) | 97
26 | O=C(OCC1CCCN2CCCCC12)c1ccc2c(c1)OCO2 (stereo unspecified) | 85% (inactive) | 81
27 | S=C(NCc1ccccc1)NCc1cccc(CNC(=S)NCc2ccccc2)c1 | 79% (inactive) | 81
28 | COc1cc(CNCc2ccc(OC)c(OC)c2OC)cc(OC)c1 | 85% (inactive) | 79
29 | CCC(C(=O)Nc1ccc2c(c1)OCCO2)c1ccccc1 (stereo unspecified) | 78% (inactive) | 76
30 | Cc1cc(O)c(C(=O)Cc2csc(C)n2)c(O)c1 | 110% (active) | 127
31 | CCN(CC)CCOC(=O)C1(C2CCCCC2)CCCCC1 | 120% (active) | 123
32 | O=C(O)c1ccc(OCCn2ccnc2)cc1 | 77% (inactive) | 82
33 | CCCCC/C=C\C[C@H](O)/C=C/c1cccc(C[C@H](O)CCCCO)n1 | 107% (active) | 126
34 | O=C(NCC1CCCO1)c1ccc(OC2CCN(C(=O)C3CC3)CC2)cc1 (stereo unspecified) | 83% (inactive) | 76
35 | C[C@]12CC[C@@H]3c4ccc(O)cc4CC[C@H]3[C@@H]1CC[C@@H]2OC(=O)CCC(=O)O | 78% (inactive) | 84
36 | Cc1ccc2c(c1)C(C)(C)[C@]1(C)NC(=O)CCN21 | 94% (inactive) | 97
37 | O=C(c1ccco1)N(CCC(c1ccccc1)c1ccco1)Cc1ccco1 (stereo unspecified) | 99% (inactive) | 101
38 | C=C(C)COc1ccc(-c2nc(N)ncc2-c2ccc(OC)cc2)c(O)c1 | 82% (inactive) | 81
39 | COc1cc(-c2nnc(-c3cccs3)o2)cc(OC)c1OC | 96% (inactive) | 87
40 | CC(=O)N1CC23C=CC(CC2CC12CCCCCC2)O3 (stereo unspecified) | 73% (inactive) | 77
41 | COc1ccc2cc(C3(C)NC(=O)NC3=O)ccc2c1 (stereo unspecified) | 89% (inactive) | 88
42 | COc1ccc(/C=C\c2cc(OC)c(OC)cc2CC[N+](C)(C)C)cc1OC | 81% (inactive) | 82
43 | COc1ccccc1/C=C/CN1CCN(Cc2ccc(F)cc2)C(CCO)C1 (stereo unspecified) | 77% (inactive) | 77
